# PubChem BioAssay
# Calls of active or inactive are those of the source. The rule behind the calls is not given here.
# Molecular target: Pantothenate synthetase (Mycobacterium tuberculosis (strain ATCC 25618 / H37Rv)) (UniProt P9WIL5)
# Assay: Coupled enzyme confirmation of inhibitors against recombinant Mtb PanC (AID 375);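 note: 0% = full reaction with vehicle and 100% = no enzyme background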
# Conditions: coupled enzyme assay; at 10 µM, stronger effect = higher value
# Sequence of Pantothenate synthetase (Mycobacterium tuberculosis (strain ATCC 25618 / H37Rv)) (P9WIL5 whole entry, looked up): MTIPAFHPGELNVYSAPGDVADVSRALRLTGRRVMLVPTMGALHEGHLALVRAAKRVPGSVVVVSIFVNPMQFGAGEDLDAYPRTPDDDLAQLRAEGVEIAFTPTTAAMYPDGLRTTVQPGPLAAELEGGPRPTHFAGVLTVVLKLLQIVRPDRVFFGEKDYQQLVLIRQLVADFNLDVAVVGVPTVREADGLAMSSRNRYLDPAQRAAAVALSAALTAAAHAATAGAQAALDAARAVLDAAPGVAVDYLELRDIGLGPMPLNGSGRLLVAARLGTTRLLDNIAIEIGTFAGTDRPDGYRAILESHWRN
row,SMILES,inhibition
1,COC(=O)c1ccc(COC(=O)c2c(C)nn(Cc3ccccc3Cl)c2Cl)o1,0% (inactive)
2,O=C(c1ccc(-c2ccccc2)cc1)N1CCC(C(=O)N2CCCC2)CC1,0% (inactive)
3,CCOc1ccc(OCC)c(NC(=O)C2CCN(S(=O)(=O)c3cnc[nH]3)CC2)c1,4% (inactive)
4,CCOC(=O)CSc1nnc([C@H](CC(C)C)NC(=O)OC(C)(C)C)o1,2% (inactive)
5,COc1ccccc1NC(=O)CSc1nnc(Cc2cccn2C)n1-c1ccc(F)cc1,0% (inactive)
6,COc1ccc(NS(=O)(=O)c2coc(C(N)=O)c2)cc1Cl,0% (inactive)
7,CCOC(=O)N1CCC(NC(=O)C2CCC(Cn3c(=O)[nH]c4ccccc4c3=O)CC2)CC1 (stereo not given),9% (inactive)
8,Cc1cccc2c(=O)oc(-c3ccc4c(c3)C(=O)N(CC3CCCO3)C4=O)nc12 (stereo not given),0% (inactive)
9,CCOC(=O)C1=C(C)NC2=C(C(=O)CC(C)(C)C2)C1c1ccc(N(C)C)cc1 (stereo not given),0% (inactive)
10,CC(=O)c1n[nH]nc1NC(=O)c1ccccc1,0% (inactive)
11,Cc1c2c(nc3nc4ccccc4n13)CC(C)(C)CC2=O,8% (inactive)
12,Nc1nc2sc3c(c2c(=O)s1)CCCC3,0% (inactive)
13,O=C(C1CCN(S(=O)(=O)c2cnc[nH]2)CC1)N1CCN(c2ncccn2)CC1,0% (inactive)
14,Cc1ccccc1C(=O)Nc1c(C(=O)N2CCCC2)cnn1-c1ccccc1,8% (inactive)
15,Cc1ccc(S(=O)(=O)Cn2nnnc2CN(Cc2ccco2)Cc2cccs2)cc1,0% (inactive)
16,CCOC(=O)c1ccc(-n2c(=O)[nH]c3ccccc3c2=O)cc1,2% (inactive)
17,CCOC(=O)Nc1nnc(-c2ccccc2OC)s1,0% (inactive)
18,CCOC(=O)C1=C(c2ccccc2)NC(=O)NC1c1ccc(N(C)C)cc1 (stereo not given),0% (inactive)
19,COc1ccc2cc3cc(C(=O)NCC4CCCO4)oc3nc2c1 (stereo not given),3% (inactive)
20,Cc1cc(NC(=O)Cn2cnc3c(cnn3C(C)(C)C)c2=O)no1,3% (inactive)

row,SMILES,inhibition
1,Nc1nnc(SCC(=O)N2CCc3ccccc32)n1-c1ccccc1,1% (inactive)
2,Cc1cc(NC(=O)c2cnn3cccnc23)no1,3% (inactive)
3,CN(C)c1ccc(-c2nn3c(-c4ccc(Cl)cc4Cl)nnc3s2)cc1,9% (inactive)
4,O=C(Nc1nc(-c2ccccn2)cs1)C1CC1,0% (inactive)
5,CC(=O)O[C@H]1C(=O)[C@]2(C)[C@H]([C@H](OC(=O)c3ccccc3)[C@]3(O)C[C@H](OC(=O)[C@H](O)[C@@H](NC(=O)c4ccccc4)c4ccccc4)C(C)=C1C3(C)C)[C@]1(OC(C)=O)CO[C@@H]1C[C@@H]2O,9% (inactive)
6,Cc1ccc2c(c1)NC(=O)C(CC(=O)NC1CCCCC1C)O2 (stereo not given),11% (inactive)
7,CCN(CC)C(=O)Oc1ccc(NC(C)=O)cc1,0% (inactive)
8,CC1CN(c2nc3ccccc3nc2C(C#N)C(=O)OC2CCCCC2)CC(C)O1 (stereo not given),2% (inactive)
9,CCOc1nc(-c2ccccc2O)nc2ccccc12,0% (inactive)
10,O=C(CCn1c(=O)sc2ccccc21)NCc1ccc2c(c1)OCO2,0% (inactive)
11,CC(C)(C)N=C1NC(=NC(C)(C)C)c2ccccc21,0% (inactive)
12,Cc1ccc(-c2nn(-c3ccccc3)cc2CN(Cc2ccccc2)C(=O)CCC(=O)O)o1,8% (inactive)
13,O=C(c1ccccc1F)N1CCN(Cc2cccc(Cl)c2)CC1,5% (inactive)
14,Cc1cc(C)n2nc(SCC(=O)N(C)c3ccccc3)nc2n1,1% (inactive)
15,COc1ccccc1CNC(=O)C1CCC(CNc2c(N3CCOCC3)c(=O)c2=O)CC1 (stereo not given),0% (inactive)
16,Cc1c(NC(=O)CCc2ccc(S(=O)(=O)N3CCOCC3)cc2)c(=O)n(-c2ccccc2)n1C,2% (inactive)
17,COc1ccc(OC)c(S(=O)(=O)N2c3ccccc3CC2C)c1 (stereo not given),0% (inactive)
18,O=C(Cn1cnc2sc(-c3ccccc3)cc2c1=O)N1CCOCC1,9% (inactive)
19,C=CCNc1nc2c(c(=O)n(C)c(=O)n2C)n1CCCCCC,0% (inactive)
20,CCSc1oc(-c2ccco2)nc1S(=O)(=O)c1ccccc1,0% (inactive)
